Assay [1] is described as follows: qHTS assay to identify small molecule antagonists of the estrogen related receptor (ERR) signaling pathway (AID 1224819; also: potency is read from the fitted curve at half-maximal effect; nearly all actives have a fitted effect of over 50% in size). The essentials:
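ERR reporter cells were plated at 2,000 cells/well and left 6 h at 37 C/5% CO2 before pin-tool transfer of compounds in DMSO. After 18 h at 37 C, One-Glo was added and luminescence was read 30 min later at room temperature.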

Assay [2] can be described thus: qHTS assay to identify small molecule agonists of the estrogen related receptor (ERR) signaling pathway (AID 1224820). The essentials: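 Cells: ERR line from NTP, 2,000/well. Pre-incubation 6 h, 37 C/5% CO2. Compound (DMSO) pin transfer, 18 h 37 C. One-Glo, 30 min RT, luminescence.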
On the technique in general: Quantitative high-throughput screening tests each substance at several concentrations.

In assay [3] the test system is estrogen-related receptor alpha (ERRalpha) with PGC-1alpha coactivator, human. Briefly: qHTS assay to identify small molecule antagonists of the estrogen related receptor signaling pathway with the pleiotropic PPARgamma coactivator (PGC) (AID 1224821; calls by dose curve; also: potency is read from the fitted curve at half-maximal effect; nearly all actives have a fitted effect of over 50% in size). The essentials: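 Luminescent read-out (One-Glo, 30 min at room temperature) following 18 h treatment of PGC/ERR cells at 37 C with compounds delivered in DMSO. Cells had settled 6 h at 37 C/5% CO2 before dosing.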

Assay [4] can be described thus: qHTS assay to identify small molecule antagonists of the estrogen related receptor signaling pathway with the pleiotropic PPARgamma coactivator (PGC) cell viability counter screen (AID 1224822; also: potency is read from the fitted curve at half-maximal effect). The essentials: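 PGC/ERR cells were seeded at 2,000 cells/well, rested 6 h at 37 C/5% CO2, then given compounds in DMSO by pin tool and incubated 17.5 h at 37 C. Viability came from CellTiter-Fluor fluorescence after 30 min.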

A short description of assay [5]: qHTS assay to identify small molecule agonists of the estrogen related receptor signaling pathway with the pleiotropic PPARgamma coactivator (PGC) (AID 1224823). The essentials:
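Steps: plate PGC/ERR cells at 2,000 cells/well; incubate 6 h, 37 C/5% CO2; pin-transfer compounds (DMSO); incubate 18 h, 37 C; add One-Glo; 30 min RT; read luminescence.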

Assay [6] is described as follows: qHTS assay to identify small molecule antagonists of the retinoid acid receptor (RAR) signaling pathway - cell viability counter screen (AID 1159551). Also: nearly all actives have a fitted effect of over 35% in size. The essentials: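 C3RL4 cells were seeded overnight at 37 C, then treated with compounds plus 1 uM (final) retinol for 6 h at 37 C. Viability was read as ATP by CellTiter-Glo luminescence after 30 min at room temperature.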

The nature of assay [7]: qHTS assay to identify small molecule antagonists of the estrogen related receptor (ERR) signaling pathway from Tox21 library - cell viability counter screen (AID 1224834). Also: nearly all actives have a fitted effect of over 30% in size. Also: potency is read from the fitted curve at half-maximal effect. The essentials:
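ERR reporter cells were plated 6 h before compound addition, then exposed to test compounds in DMSO for 17.5 h at 37 C. Viability was read as CellTiter-Fluor fluorescence after a 30-minute incubation at 37 C.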

A short description of assay [8]: qHTS assay to identify small molecule agonists of the constitutive androstane receptor (CAR) signaling pathway - cell viability counter screen (AID 1224836). Also: nearly all actives have a fitted effect of over 45% in size. Also: potency is read from the fitted curve at half-maximal effect. The essentials: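 Double-stable HepG2 hepatoma cells (hCAR plus CYP2B6-2.2kb) are treated for 23 h at 37 C with test compounds in 15-point concentration series. PK11195 at 0.75 uM final is co-added. Cell viability is quantified by CellTiter-Fluor.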

Assay [9] can be described thus: qHTS assay to identify small molecule antagonists of the constitutive androstane receptor (CAR) signaling pathway - cell viability counter screen (AID 1224837). Also: nearly all actives have a fitted effect of over 45% in size. Also: potency is read from the fitted curve at half-maximal effect. The essentials:
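HepG2 cells stably expressing hCAR and a CYP2B6-2.2kb reporter were plated and pre-incubated 4 hr at 37 C/5% CO2, then given compounds at 15 concentrations plus 50 nM CITCO (final). After 23 hr, viability was read by CellTiter-Fluor fluorescence.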

Assay [10] in a line: qHTS assay to identify small molecule antagonists of the estrogen related receptor signaling pathway with the pleiotropic PPARgamma coactivator (PGC) from Tox21 10K library - cell viability counter screen (AID 1224840; active = well fitted cell-killing curve with a large enough effect in the repeat runs, not every such curve was filed as active; also: nearly all actives have a fitted effect of over 40% in size; also: potency is read from the fitted curve at half-maximal effect). The essentials:
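PGC/ERR cells were seeded at 2,000 cells/well and left 6 hours at 37 C/5% CO2 before pin-tool addition of compounds in DMSO. After 17.5 hours at 37 C, CellTiter-Fluor was added and fluorescence read 30 minutes later.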

For assay [11], the target named is Luciferin 4-monooxygenase (Photinus pyralis) (UniProt P08659). Put plainly: qHTS assay to identify small molecule inhibitors of firefly luciferase (AID 1224835). Also: nearly all actives have a fitted effect of over 25% in size. Also: potency is read from the fitted curve at half-maximal effect. The essentials: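 Inhibition of purified Photinus luciferase is measured by luminescence. Substrate levels (D-luciferin, ATP) sit at their KM values. Each compound is tested in a concentration series.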

The target in assay [12] is Nuclear receptor subfamily 1 group I member 3 (Homo sapiens) (UniProt Q14994). Briefly: qHTS assay to identify small molecule antagonists of the constitutive androstane receptor (CAR) signaling pathway (AID 1224838). Also: nearly all actives have a fitted effect of over 40% in size. Also: potency is read from the fitted curve at half-maximal effect. The essentials:
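HepG2 cells stably co-transfected with hCAR and a CYP2B6-2.2kb luciferase reporter were seeded 4 h before compound addition at 15 concentrations. Cells were stimulated with 50 nM CITCO (final) for 24 h at 37 C; luciferase luminescence was then read.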

Assay [13] shares this target. Briefly: qHTS assay to identify small molecule agonists of the constitutive androstane receptor (CAR) signaling pathway (AID 1224839). Also: nearly all actives have a fitted effect of over 15% in size. Also: potency is read from the fitted curve at half-maximal effect. The essentials:
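Readout: firefly luciferase luminescence via ONE-Glo. System: HepG2 double-stable for hCAR and CYP2B6-2.2kb. Conditions: 15-point compound titration, PK11195 at 0.75 uM final, 24 h incubation.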

A short description of assay [14]: qHTS assay to identify small molecule antagonists of the estrogen related receptor signaling pathway with the pleiotropic PPARgamma coactivator (PGC) from Tox21 10K library (AID 1224841; call rule not given here; also: actives are mostly falling curves and most rising ones were filed inactive; nearly all actives have a fitted effect of over 50% in size; also: potency is read from the fitted curve at half-maximal effect). The essentials:
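PGC/ERR reporter cells were seeded at 2,000 cells/well and held 6 hours at 37 C/5% CO2 before pin-tool addition of compounds in DMSO. After 18 hours at 37 C, One-Glo was added and luminescence read after 30 minutes at room temperature.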

The nature of assay [15]: qHTS assay to identify small molecule agonists of the estrogen related receptor signaling pathway with the pleiotropic PPARgamma coactivator (PGC) from Tox21 10K library (AID 1224842). Also: nearly all actives have a fitted effect of over 15% in size. The essentials:
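Luminescence from One-Glo (30 min, room temperature) measured after PGC/ERR cells had 18 h at 37 C with pinned compound (23 nL in DMSO). Cells had been seeded at 2,000 per well and pre-incubated 6 h.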

Assay [16] concerns the target Thyrotropin receptor (Homo sapiens) (UniProt P16473). Put plainly: qHTS assay to identify small molecule agonists of the thyroid stimulating hormone receptor (TSHR) signaling pathway (AID 1224843; calls by dose curve; also: nearly all actives have a fitted effect of over 45% in size; also: potency is read from the fitted curve at half-maximal effect). The essentials: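 Screening of the Tox21 10K collection used HEK293 cells engineered with TSHR at 800 cells per well. After a 30-min room-temperature compound exposure, HTRF cAMP reagents were added and fluorescence recorded 1 h later.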

The nature of assay [17]: qHTS assay to identify small molecule antagonists of the retinoic acid receptor (RAR) signaling pathway (AID 1159552; also: nearly all actives have a fitted effect of over 50% in size; also: potency is read from the fitted curve at half-maximal effect). The essentials:
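Antagonism of retinol-induced RARE reporter activity was measured in C3RL4 cells. Exposure to compounds and 1 uM final retinol lasted 6 hr at 37 C, with luminescence as endpoint.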

A short description of assay [18]: qHTS assay to identify small molecule agonists of the retinoic acid receptor (RAR) signaling pathway (AID 1159553). The essentials: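 C3RL4 cells carrying a RARE luciferase reporter were plated overnight at 37 C, then exposed to compounds in DMSO for 6 hr at 37 C and 5% CO2. Luminescence was read 30 min after luciferase reagent addition at room temperature.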
A short description of assay [19]: qHTS assay to identify small molecule agonists of the RXR signaling pathway - cell viability counter screen (AID 1159529). Also: nearly all actives have a fitted effect of over 50% in size. Also: potency is read from the fitted curve at half-maximal effect. The essentials: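 Counter screen: CellTiter-Glo luminescence. Cells: RXR-alpha-UAS-bla HEK 293T. Medium: 2% charcoal-stripped FBS. Treatment: 16 h, 37 C. Reagent incubation: 30 min, RT.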

Records with an inconclusive call do not appear. Values without a mark were called inactive. The source made the active and inactive calls. Unless noted, calls follow the shape of the dose curve; as a rule, active = well fitted curve in the direction sought with a large enough effect in the repeat runs; inconclusive = weak or mixed curves; inactive = no such curve, though single readings can be large; an effect the other way counts as inactive or inconclusive.

Thyrotropin receptor (Homo sapiens), sequence (P16473 whole entry, looked up): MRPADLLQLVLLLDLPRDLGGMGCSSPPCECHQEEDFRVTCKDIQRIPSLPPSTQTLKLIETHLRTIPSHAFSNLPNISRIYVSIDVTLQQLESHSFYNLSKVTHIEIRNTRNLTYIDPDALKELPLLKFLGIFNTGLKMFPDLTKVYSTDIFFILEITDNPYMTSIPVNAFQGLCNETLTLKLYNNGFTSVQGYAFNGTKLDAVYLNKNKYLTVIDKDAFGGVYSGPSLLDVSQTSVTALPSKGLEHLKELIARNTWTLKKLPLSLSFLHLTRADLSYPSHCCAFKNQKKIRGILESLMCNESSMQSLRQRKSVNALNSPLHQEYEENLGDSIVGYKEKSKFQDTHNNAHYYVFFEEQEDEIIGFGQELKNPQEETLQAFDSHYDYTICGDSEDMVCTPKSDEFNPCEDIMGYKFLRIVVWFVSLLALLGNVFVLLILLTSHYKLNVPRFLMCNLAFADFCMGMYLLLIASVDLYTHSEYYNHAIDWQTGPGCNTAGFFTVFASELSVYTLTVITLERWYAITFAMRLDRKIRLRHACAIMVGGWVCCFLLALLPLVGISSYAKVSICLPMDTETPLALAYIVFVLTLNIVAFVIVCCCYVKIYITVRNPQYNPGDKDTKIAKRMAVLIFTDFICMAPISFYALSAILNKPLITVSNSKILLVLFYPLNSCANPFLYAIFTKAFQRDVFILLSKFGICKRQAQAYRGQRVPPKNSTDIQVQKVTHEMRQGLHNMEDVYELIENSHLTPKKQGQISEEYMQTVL
Nuclear receptor subfamily 1 group I member 3 (Homo sapiens), sequence (Q14994 whole entry, looked up): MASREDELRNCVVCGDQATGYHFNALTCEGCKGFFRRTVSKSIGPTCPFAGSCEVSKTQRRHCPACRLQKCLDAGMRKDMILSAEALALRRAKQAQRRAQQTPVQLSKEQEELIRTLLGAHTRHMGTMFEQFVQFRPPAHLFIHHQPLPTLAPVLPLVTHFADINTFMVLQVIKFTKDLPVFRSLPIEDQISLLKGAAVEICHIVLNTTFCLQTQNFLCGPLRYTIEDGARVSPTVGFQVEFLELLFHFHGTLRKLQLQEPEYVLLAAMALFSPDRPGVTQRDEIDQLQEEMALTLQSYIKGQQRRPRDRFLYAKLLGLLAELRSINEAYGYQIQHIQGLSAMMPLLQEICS
Luciferin 4-monooxygenase (Photinus pyralis), sequence (P08659 whole entry, looked up): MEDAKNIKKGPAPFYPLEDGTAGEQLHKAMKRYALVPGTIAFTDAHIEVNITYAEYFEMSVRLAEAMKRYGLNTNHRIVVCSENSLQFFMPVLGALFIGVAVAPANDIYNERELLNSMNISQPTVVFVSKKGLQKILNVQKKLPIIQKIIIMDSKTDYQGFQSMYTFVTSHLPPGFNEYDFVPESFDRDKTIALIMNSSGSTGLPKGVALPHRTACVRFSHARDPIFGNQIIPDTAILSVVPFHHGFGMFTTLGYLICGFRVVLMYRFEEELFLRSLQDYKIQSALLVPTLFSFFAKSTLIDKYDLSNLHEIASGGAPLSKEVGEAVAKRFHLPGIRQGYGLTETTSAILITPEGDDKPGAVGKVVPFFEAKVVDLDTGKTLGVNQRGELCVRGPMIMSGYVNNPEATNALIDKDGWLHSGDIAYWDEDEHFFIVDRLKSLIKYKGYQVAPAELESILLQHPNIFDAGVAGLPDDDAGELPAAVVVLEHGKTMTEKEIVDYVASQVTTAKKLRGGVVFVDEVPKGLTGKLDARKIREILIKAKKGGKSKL

`Fc1ccc(C(OCCN2CCN(CCCc3ccccc3)CC2)c2ccc(F)cc2)cc1`: the Potency in assay [1] was 9.08 µM (active); in [3] it was 12.8 µM (active); in [4], 22.8 µM (active). The Potency entry in assay [2] and in assay [5] was “inactive” throughout.

With `[Cl-].[Cl-].[Cl-].[Yb+3]`, the Potency entry in assay [6], in assay [7], in assay [8], in [9] and in [10] was “inactive” each time.

Regarding `Cc1ccccc1OP(=O)(Oc1ccccc1C)Oc1ccccc1C`, the Potency result in assay [7], in [11], in assay [9], in assay [12], in assay [10] and in assay [14] was “inactive” in each case. Besides, the Potency entry in assay [15] and in assay [16] was “inactive” each time. The Potency in [13] was 21.8 µM (active).

Take `CCCCCCC[CH2][Sn]([Cl])([Cl])[CH2]CCCCCCC`: the Potency entry in [6], in assay [17], in [18], in assay [11], in assay [9] and in assay [12] was “inactive” in each case. The Potency entry in assay [13], in assay [15] and in [16] was “inactive” throughout. The Potency in assay [14] is 27.3 µM (active).

On to `Cc1c([N+](=O)[O-])cc2c(c1[N+](=O)[O-])C(C)(C)CC2(C)C`, for which the Potency entry in assay [6], in assay [17], in [18], in assay [7], in [11] and in assay [8] was “inactive” each time. In addition, the Potency result in assay [9], in assay [12], in assay [10] and in assay [15] was “inactive” throughout. Further, the Potency in [14] was 30.6 µM (active).

Take `N#CC(C#N)=NNc1cccc(Cl)c1`: the Potency result in assay [6], in assay [13] and in assay [15] was “inactive” throughout. Moreover, the Potency in [17] was 2.73 µM (active); in assay [7], 9.69 µM (active); in assay [11], 35.6 µM (active); in assay [8], 6.11 µM (active); in assay [9], 6.86 µM (active); in [12], 2.43 µM (active). Also, the Potency is 7.7 µM (active) in assay [10] and 0.969 µM (active) in assay [14].

As for `O.O.O.O=C([O-])[C@H]([O-])[C@@H]([O-])C(=O)[O-].O=C([O-])[C@H]([O-])[C@@H]([O-])C(=O)[O-].[K+].[K+].[Sb+3].[Sb+3]`, the Potency result in [6] and in assay [11] was “inactive” in each case. The Potency in assay [7] was 17.3 µM (active); in assay [10] it was 19.4 µM (active).

Turning to `CN=C=O`, the Potency entry in assay [19], in assay [11], in assay [8], in [9], in [12] and in [13] was “inactive” throughout. Besides, the Potency result in assay [10], in assay [14] and in [15] was “inactive” throughout.

As for `O=S1(=O)OCC2C(CO1)C1(Cl)C(Cl)=C(Cl)C2(Cl)C1(Cl)Cl` (centres undefined), the Potency is 43.6 µM (active) in [19], 39.9 µM (active) in [11] and 17.2 µM (active) in assay [16]. Moreover, in assay [10], the Potency entry was “inactive”.

Consider `CSC(=O)c1c(C(F)F)nc(C(F)(F)F)c(C(=O)SC)c1CC(C)C`, for which the Potency result in assay [6], in assay [18], in assay [11], in assay [9], in assay [12] and in assay [10] was “inactive” each time.

For the origin of these results see PubChem BioAssay (Tox21).
